From PubChem BioAssay (NCI)
“And” between values parts separate entries of the source, which are not always exact repeats. Identical values can stand only once. Compounds without any hit were thinned out: in the full panel of roughly 79,000, 15% have a hit. The source made the active and inactive calls. Cut-off read from the data, not from the text of the source: active = growth inhibition above about 70%; inactive = the rest.

Tests used:
[1] = NCI Yeast Anticancer Drug Screen. Data for the mec2-1 strain (AID 157); conditions: S. cerevisiae mec2-1 strain, hits give high values
How it was run: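 Using mec2-1 yeast: add compound, measure growth, express inhibition versus vehicle-treated cultures.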

[2] = NCI Yeast Anticancer Drug Screen. Data for the sgs1 mgt1 strain (AID 161);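 note: 0% = growth of cultures given vehicle only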; conditions: S. cerevisiae sgs1 mgt1 strain, hits give high values
How it was run: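 Yeast cells carrying a defined DNA-repair defect were exposed to test compounds. Growth inhibition was measured relative to vehicle-treated controls.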

[3] = NCI Yeast Anticancer Drug Screen. Data for the cln2 rad14 strain (AID 165);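 note: 0% = growth equal to vehicle treated cultures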; conditions: S. cerevisiae cln2 rad14 strain, hits give high values
How it was run: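 Yeast strain cln2 rad14, bearing defects in cell cycle control and DNA repair, serves as the test system; values reflect growth inhibition compared with vehicle.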

[4] = NCI Yeast Anticancer Drug Screen. Data for the bub3 strain (AID 167); conditions: S. cerevisiae bub3 mutant strain, hits give high values
How it was run: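 Growth of a checkpoint-deficient yeast mutant is measured after compound exposure. Values represent inhibition relative to vehicle.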

[5] = NCI Yeast Anticancer Drug Screen. Data for the mlh1 rad18 strain (AID 175); conditions: S. cerevisiae mlh1 rad18 strain growth inhibition, hits give high values
How it was run: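 Steps: expose repair-defective yeast to compound; measure growth; express inhibition against vehicle-treated controls.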

[6] = NCI Yeast Anticancer Drug Screen. Data for the rad50 strain (AID 155);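 note: 0% = growth of vehicle-only cultures of the same strain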; conditions: S. cerevisiae rad50 strain growth inhibition, hits give high values
How it was run: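 Compounds were tested on a yeast strain with an engineered DNA damage repair alteration; the reported value is growth inhibition normalised to vehicle treatment.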

[7] = at 5.0 µM (retest, dose inferred, filed as 0.5)
[8] = at 50.0 µM (retest, dose inferred, filed as 5.0)

Measured: growth inhibition

COc1cc(/C=C2\CCOC2=O)ccc1O
inactive: [1]; at 50.0 µM -1.45% and 31.7% and 1.8% | [2]; at 50.0 µM -7.55% and 1.8% and -18.2% | [3]; at 50.0 µM -9.15% and 14.1% and -3.85% | [4]; at 50.0 µM 3.6% and 13.2% and 9.3% | [5]; at 50.0 µM -5.35% and -1.3% and -13.3%

Oc1ccc(O)c(C2CCCCC2)c1
active: [6]; [8] 94% | [6]; at 50.0 µM 96.7% | [1]; [8] 99% | [1]; at 50.0 µM 89.7% | [3]; [8] 94% | [4]; [8] 99% | [4]; at 50.0 µM 89% | [5]; [7] 83% | [5]; [8] 99% | [5]; at 50.0 µM 94.8%
inactive: [6]; [7] 30% | [1]; [7] 62% | [3]; [7] 46% | [3]; at 50.0 µM 50.4% | [4]; [7] 51%

CCCCCCCC(=O)O[C@H]1[C@H]2[C@@H](CC1(C)C)C(=O)[C@]13O[C@H]1C(=O)[C@]1(CO1)[C@]23C
active: [6]; [8] 98% | [6]; at 50.0 µM 91% | [1]; [8] 98% | [1]; at 50.0 µM 92.8% | [3]; [7] 80% | [3]; [8] 98% | [3]; at 50.0 µM 90.8% | [4]; [7] 83% | [4]; [8] 97% | [4]; at 50.0 µM 90.4% | [5]; [7] 73% | [5]; [8] 97% | [5]; at 50.0 µM 91.5%
inactive: [6]; [7] 48% | [1]; [7] 47%

C/C(C=C(C#N)C#N)=C\c1ccc([N+](=O)[O-])cc1
inactive: [1]; [7] -16% | [1]; [8] 67% | [2]; [7] -1% | [2]; [8] 40% | [2]; at 50.0 µM 64.8% | [3]; [7] 36% | [3]; [8] 60% | [3]; at 50.0 µM 55.5% | [4]; [7] 15% | [4]; at 50.0 µM 64.8% | [5]; [7] -3% | [5]; at 50.0 µM 67.3%
active: [1]; at 50.0 µM 70.4% | [4]; [8] 81% | [5]; [8] 89%

CCOC(=O)CCC(N)C(=O)OCC (stereo unspecified)
inactive: [6]; at 50.0 µM 20.8% and 1.45% and -26.1% | [1]; at 50.0 µM -4.05% and -5.05% and -0.15% | [2]; at 50.0 µM 8.4% and -2% and -19.9% | [3]; at 50.0 µM 5.9% and -29.1% and -40.6% | [4]; at 50.0 µM 1.45% and 7.05% and -8.7% | [5]; at 50.0 µM 10.9% and 23.9% and -16.1%

CN1c2ccccc2Sc2c1n[nH]c2-c1ccccc1
inactive: [6]; [7] -1% | [6]; [8] 64% | [1]; [7] -3% | [2]; [7] 0% | [3]; [7] 2% | [3]; [8] 68% | [4]; [7] -1% | [5]; [7] -4%
active: [1]; [8] 79% | [1]; at 50.0 µM 96.1% | [2]; [8] 79% | [2]; at 50.0 µM 98.8% | [3]; at 50.0 µM 98% | [4]; [8] 95% | [4]; at 50.0 µM 99% | [5]; [8] 91% | [5]; at 50.0 µM 98.8%

CCCCN(CCCC)CC(O)c1ccc2cc(Cl)c3ccccc3c2c1 (stereo unspecified)
inactive: [1]; [7] 40% | [3]; [7] 41% | [4]; [7] 57% | [5]; [7] 63%
active: [1]; [8] 100% | [1]; at 50.0 µM 99.7% | [2]; [7] 85% | [2]; [8] 100% | [2]; at 50.0 µM 99.5% | [3]; [8] 99% | [3]; at 50.0 µM 99.4% | [4]; [8] 99% | [4]; at 50.0 µM 92.2% | [5]; [8] 100% | [5]; at 50.0 µM 99.4%

COc1ccc(OC)c(/C=C2/C(=O)ON=C2C)c1
inactive: [6]; [7] -14% | [6]; [8] 7% | [6]; at 50.0 µM 42.4% | [1]; [7] -11% | [1]; [8] 5% | [1]; at 50.0 µM 54.4% | [3]; [7] 0% | [3]; [8] 14% | [3]; at 50.0 µM 22% | [4]; [7] 11% | [4]; [8] 23% | [4]; at 50.0 µM 43.5% | [5]; [7] 8% | [5]; [8] 23% | [5]; at 50.0 µM 22.7%

CCOC(=O)C(=N\Nc1ccccc1C)/C(C)=N\NC(N)=S
inactive: [1]; [7] 7% | [1]; [8] 55% | [1]; at 50.0 µM 48.5% | [2]; [7] 15% | [3]; [7] -13% | [3]; [8] 20% | [4]; [7] 5% | [4]; [8] 30% | [5]; [7] 18% | [5]; [8] 68%
active: [2]; [8] 71% | [2]; at 50.0 µM 75.2% | [3]; at 50.0 µM 81.1% | [4]; at 50.0 µM 73.6% | [5]; at 50.0 µM 80.3%

O=C(CC(C(=O)O)C(c1ccccc1)[N+](=O)[O-])c1ccccc1 (stereo unspecified)
inactive: [6]; at 50.0 µM -4.1% and 6.9% and 6.55% | [1]; at 50.0 µM -5.4% and -10.8% and 16.7% | [2]; at 50.0 µM 4.4% and 6.3% and -17.4% | [3]; at 50.0 µM -67.8% and 15.6% and -18.9% | [4]; at 50.0 µM -9.65% and 9.1% and 5.6% | [5]; at 50.0 µM -2.55% and 22.1% and 32.6%

COC1OC(CO)C(O)C(O)C1O (stereo unspecified)
inactive: [6]; at 50.0 µM -6.55% and -5.05% and -29.2% | [1]; at 50.0 µM -5.2% and 1.65% and -23.1% | [2]; at 50.0 µM -4.3% and -4.25% and -9.9% | [3]; at 50.0 µM 16.9% and -53.9% and -37.4% | [4]; at 50.0 µM -12.3% and 5.7% and -2.25% | [5]; at 50.0 µM 0.8% and 7.3% and -8.25%

O=C1NC(=O)/C(=C/c2ccc(S(=O)(=O)N/N=C\C(O)C(O)C(O)C(O)CO)cc2)N1 (stereo unspecified)
inactive: [6]; at 50.0 µM 3.55% and -20.8% and 1.5% | [1]; at 50.0 µM -3.7% and 38.8% and 12.5% | [2]; at 50.0 µM -19.6% and 19.2% and -13.3% | [3]; at 50.0 µM 2.3% and 4.95% and 8.9% | [4]; at 50.0 µM -17.4% and -6.2% and 3.65% | [5]; at 50.0 µM 15.4% and 28.7% and 13.4%

CN(C)c1ccc(-c2c(C#N)c(-c3ccccc3)n(NS(=O)(=O)c3ccccc3)c(=O)c2C#N)cc1
inactive: [1]; [7] 23% | [1]; [8] 32% | [2]; [7] 34% | [2]; [8] 50% | [3]; [7] 44% | [3]; [8] 53% | [4]; [7] 54% | [4]; [8] 51% | [5]; [7] 17% | [5]; [8] 31%
active: [1]; at 50.0 µM 75.5% | [2]; at 50.0 µM 75.2% | [3]; at 50.0 µM 80.8% | [4]; at 50.0 µM 76.2% | [5]; at 50.0 µM 72.2%

CCSC(=O)/C=C1\CN(C(=O)OC(C)(C)C)C1C(=O)OC(C)(C)C (stereo unspecified)
inactive: [6]; [7] -23% | [6]; [8] -7% | [6]; at 50.0 µM 30.1% | [1]; [7] -40% | [1]; [8] -9% | [1]; at 50.0 µM 26.9% | [2]; [7] -44% | [2]; [8] -2% | [2]; at 50.0 µM 56% | [4]; [7] -57% | [4]; [8] 10% | [4]; at 50.0 µM 58.5% | [5]; [7] -15% | [5]; [8] 12%
active: [5]; at 50.0 µM 70%

COc1ccc([N+](=O)[O-])cc1Nc1c2ccccc2nc2ccccc12
active: [6]; at 50.0 µM 80.8% | [1]; [8] 70%
inactive: [6]; [7] 6% | [6]; [8] 69% | [1]; [7] 17% | [1]; at 50.0 µM 64.2% | [3]; [7] -2% | [3]; [8] -16% | [3]; at 50.0 µM 37.5% | [4]; [7] -1% | [4]; [8] 49% | [4]; at 50.0 µM 46.5% | [5]; [7] 1% | [5]; [8] 6% | [5]; at 50.0 µM 41%

CC(=O)SCC(=O)Nc1ccc(Cl)cc1
active: [6]; [8] 91% | [6]; at 50.0 µM 88% | [1]; [8] 81% | [4]; [8] 90% | [4]; at 50.0 µM 79.9% | [5]; [8] 90% | [5]; at 50.0 µM 91.6%
inactive: [6]; [7] 9% | [1]; [7] 1% | [1]; at 50.0 µM 68.9% | [3]; [7] 2% | [3]; [8] 43% | [3]; at 50.0 µM 58.5% | [4]; [7] -18% | [5]; [7] 7%

CCOC1(OCC)C(C)C(c2ccccc2)C(c2ccccc2)C1C (stereo unspecified)
inactive: [6]; [7] -3% | [6]; [8] -1% | [1]; [7] -6% | [1]; [8] -4% | [3]; [7] -4% | [3]; [8] -2% | [4]; [7] -8% | [4]; [8] -5% | [5]; [7] -9% | [5]; [8] 9%
active: [6]; at 50.0 µM 79.3% | [1]; at 50.0 µM 98.8% | [3]; at 50.0 µM 98.5% | [4]; at 50.0 µM 99% | [5]; at 50.0 µM 98.7%

Brc1ccc(N2COc3ccc4ccccc4c3C2)cc1
inactive: [1]; [7] 19% | [1]; [8] -1% | [1]; at 50.0 µM 35.5% | [2]; [7] 16% | [2]; [8] -4% | [2]; at 50.0 µM 62.4% | [3]; [7] -17% | [3]; [8] -3% | [3]; at 50.0 µM 0.95% | [4]; [7] 9% | [4]; [8] -3% | [5]; [7] 16% | [5]; [8] 2% | [5]; at 50.0 µM 46.4%
active: [4]; at 50.0 µM 77.9%
